Shown are actives, neighbours in structure and some others; about 6.9% of the full set was active somewhere.
Mdm2-MdmX inh: inhibitors of human Mdm2/MdmX interaction | O15151+Q00987 | SaOS-2 split-luciferase Mdm2/MdmX complementation, luminescence | inhibition, % at 8 µM | hit rate 3% among 330,000 | AID 485346;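 active means inhibition of at least 50% at 8 µM in the primary screen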
Beta apoptosis: beta cell apoptosis inhibition. AID 435005. INS-1E cytokine-induced death, ATP luminescence, 48 h; percent of positive-control rescue, neutral wells zero. hit rate 0.8% among 300,000. protection from apoptosis, % (concentration not given with the values);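 active means Every replicate reaches about 75%, or at least half do and their mean reaches it too, limit read from the data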;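 further: 0% = cytokine-treated negative control wells and 100% = positive control rescue; higher means more ATP so stronger rescue from cytokine killing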
MPTP inh: blocks calcium-induced mitochondrial swelling. hit rate 1.4% among 360,000. inhibition, % at 10 µM. isolated mouse mitochondria, Ca2+ swelling absorbance, 30 min;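 active means inhibition of 50% or more, scaled per plate between neutral and stimulator controls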;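 further: 0% = DMSO wells given calcium and 100% = 1 mM EGTA wells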
SKKanGAS inh: inhibitors of SKKanGAS S. pyogenes growth in kanamycin (SK-promoter or general growth effect); inhibition, % at 7.5 µM; BacTiter-Glo, 6 h; AID 1662; hit rate 1.3% among 300,000;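 active means mean replicate score, as percent of positive control median, at least 50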;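 further: strain carries kanamycin resistance gene driven by streptokinase promoter and grows in 40 µg/ml kanamycin; loss of luminescence reflects streptokinase promoter inhibition or plain growth inhibition; 0% = median of DMSO wells and 100% = positive control at its reference dose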
NR3A LBD binder: modulators (binders) of human NR3A ligand-binding domain; NR3A LBD differential scanning fluorimetry, Tm shift; 0% = protein alone, 100% = glycine-bound protein; Tm shift relative to glycine control, % at 25 µM; hit rate 2.5% among 340,000;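 active means melting temperature shift of at least 10% of the positive control shift, at one fixed dose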
CSC inhib: cancer stem cell inhibition; cancer stem cell-like cells viability, luminescence; inhibition, % at 7.5 µM; hit rate 1.1% among 300,000; AID 2717; in the data active means inhibition above about 75%; tested in HMLE shEcad cells
Mdm2-MdmX conf: human Mdm2/MdmX binding inhibition, confirmed | shares compounds with Mdm2-MdmX inh | luminescent assay | inhibition, % at 8 µM | hit rate 55% among 10,000 | AID 489028; in the data active means inhibition above about 40%
FLuc counter: full-length luciferase inhibition in Mdm2/MdmX counter-screen. AID 504607. shares compounds with Mdm2-MdmX inh. SaOS-2 full-length luciferase counterscreen, luminescence. inhibition, % at 8 µM. hit rate 77% among 6,200;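 active means mean inhibition at 8 µM reaching about 37%, which flags the compound as non-specific, limit read from the data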;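 further: p53-null SaOS-2 cells with luciferase driven by a doxycycline-inducible promoter; compound on cells about two nights before reading with doxycycline added after day one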
Active calls of the source: *; x = no result given.

SMILES	Mdm2-MdmX inh	Beta apoptosis	MPTP inh	SKKanGAS inh	NR3A LBD binder	CSC inhib	Mdm2-MdmX conf	FLuc counter
COc1ccc(-c2csc3nc(-c4cccnc4)nc(N4CCC(C(N)=O)CC4)c23)cc1OC	41.8	-26.2	-1.4	5.9	0.0	-2.5	x	x
COc1ccc(NC(=O)CSc2nc3ccc(OC)cc3[nH]2)cc1	10.7	-8.0	2.3	-16.4	-5.7	-5.7	x	x
COc1ccc(NC(=O)CSc2nc3c(sc4ccccc43)c(=O)n2CCCN2CCCC2)cc1	98.1*	-2.6	-0.9	6.8	-4.5	8.3	70.3*	23.1
CCCOc1ccccc1C1CC(=O)Nc2cc3c(cc21)OCCO3 (centres undefined)	52.4*	26.0	5.6	2.1	-1.3	30.7	49.5*	61.4*
CCCNC(=O)c1ccc(S(=O)(=O)c2ccc(OC)cc2)c([N+](=O)[O-])c1	86.9*	-22.5	2.6	-6.7	-1.0	6.2	53.0*	18.7
CN(C)CCCN(C(=O)COc1ccc(Cl)cc1)c1nc2ccc(F)cc2s1	12.5	-1.8	0.0	3.3	2.0	-6.2	x	x
C=CCNc1nc(N)c(C(=C(C#N)C#N)c2ccc(Br)cc2)s1	50.5*	15.9	1.6	-21.0	-9.5	23.1	41.9*	87.8*
COc1ccc(S(=O)(=O)N2CCOCC2)cc1NC(=O)CN1C(=O)NC2(CCC(C)CC2)C1=O (centres undefined)	x	x	-0.1	x	x	x	x	x
CC(C)(C)n1nc(-c2ccc(F)cc2)c2c(N)ncnc21	59.0*	-29.1	9.6	-11.5	0.2	6.3	54.8*	50.0*
O=C1N[C@@H](Cc2c[nH]c3ccccc23)COC(=O)[C@H](Cc2ccc(F)cc2)C/C=C\C[C@H]1CC(=O)N(CCO)Cc1ccccc1	32.1	-9.4	0.2	x	7.9	32.9	x	x
COCCNC(=O)CSc1ccc(-c2nc3ccccc3[nH]2)cn1	-1.6	x	3.6	-1.6	-1.1	-1.0	x	x
Oc1c(Cl)cc(Cl)cc1C=Nc1ccc2c(c1)OCCO2	35.7	-2.8	3.0	5.0	-0.2	-6.8	x	x
COc1cc(C2C(C#N)=C(N)Oc3cc4c(cc32)OCO4)cc(OC)c1OC (centres undefined)	80.7*	63.8	-1.3	0.7	0.9	37.8	67.7*	126.1*
Cc1ccc(-n2c(=O)[nH]c3cc(C(=O)NC4CCN(Cc5ccccc5)CC4)ccc3c2=O)cc1	86.7*	2.3	0.7	-1.8	-2.2	-8.9	26.1	x
CCSc1ncc(Cl)c(C(=O)Nc2sc3c(c2C(=O)NCc2cccnc2)CCCC3)n1	60.3*	x	3.4	5.0	-5.7	x	9.2	x
Oc1ccc(C[C@@H]2CNCCN2CCCCC2CCCCC2)cc1	56.5*	1.9	0.7	9.0	5.2	44.7	16.5	x
FC(F)C(F)(F)Oc1cccc(Nc2nccn3c(-c4cccc5cccnc45)cnc23)c1	x	x	-0.3	x	x	x	x	x
Cc1ccc(S(=O)(=O)c2nc(S(=O)(=O)c3ccccc3)sc2N2CCN(C)CC2)cc1	60.8*	x	1.0	-0.3	0.1	x	46.7*	23.7
Cc1ccc(C(=O)Nc2cccc(C(F)(F)F)c2)cc1NC(=O)c1[nH]cnc1C(N)=O	5.6	-1.2	-0.4	x	-6.1	-22.9	x	x
CC1(C(=O)NS(=O)(=O)c2cccs2)CCN1C(=O)C1CCCCC1 (centres undefined)	x	x	0.4	x	x	x	x	x
CC(=O)NC/C(C)=N\Nc1ccc([N+](=O)[O-])cc1	-13.8	5.2	18.5	6.6	-1.4	20.8	x	x
COC(=O)c1cc(-c2cccc([N+](=O)[O-])c2)c2c(=O)[nH]c(=O)n(C)c2n1	36.9	0.6	0.3	1.1	-0.8	1.7	x	x
COc1cccc(/C=N/Nc2ccc(S(=O)(=O)O)cc2)c1O	9.0	-5.9	-1.4	4.9	-0.3	-9.8	x	x
Cc1ccc(C(=O)C[n+]2ccc(Cc3ccccc3)cc2)cc1	51.6*	60.5	4.0	-4.4	0.1	1.4	43.6*	63.4*
CC(Oc1ccccc1)C(=O)Nc1ccc(NC(=O)c2ccccc2)cc1 (centres undefined)	66.4*	-2.1	2.0	3.1	-27.9	1.0	37.3	52.1*
COc1cc(C(=O)Nc2ccccc2C(=O)Nc2ccccn2)cc(OC)c1OC	63.0*	7.8	0.2	-3.3	-3.0	53.5	52.3*	46.6*

High-throughput results: PubChem, several laboratories
